Most compounds without a hit are left out; they make up all but 2.3% or so of the library.
AMA1-RON2 inh – disrupts binding of P. falciparum AMA1 to RON2. AlphaScreen AMA1-biotinylated RON2 peptide binding. Potency, µM (doses to about 58.2 µM), usual class: inhibitors. 0.2% of 360,000 active. AID 720542; further: nearly all actives have a fitted effect of over 45% in size
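AMA1 (3D7) with his tag at 25 nM final met compounds first, then biotinylated RON2 peptide at 25 nM; detection used donor plus acceptor beads, 10 µg/mL apiece, read by AlphaScreen after 30 min at room temperature.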
MARV entry inh – blocks Marburg virus binding to or entry into cells. Marburg virus pseudotyped entry inhibition, cell reporter. Potency, µM (highest dose often 37.8 µM), most hits filed as inhibitors. 1.8% of 300,000 active; calls by dose curve; tested in HEK293 cells
LASV entry inh – Lassa virus entry inhibition; Lassa virus pseudotype entry inhibition, cell reporter; Potency, µM (titrated, usually from 37.9 µM), hits mostly inhibitors; 1.2% of 300,000 active; AID 540256; calls by dose curve; tested in HEK293 cells; further: nearly all actives have a fitted effect of over 50% in size
AmpC inh no detg – AmpC beta-lactamase inhibition without detergent. AmpC nitrocefin hydrolysis, absorbance 480 nm, 0.0001% Triton. AID 485341. Potency, µM (series often up to 57.1 µM), usual class: inhibitors. 0.52% of 330,000 active; further: nearly all actives have a fitted effect of over 20% in size
Target sequence (P00811 whole entry, looked up): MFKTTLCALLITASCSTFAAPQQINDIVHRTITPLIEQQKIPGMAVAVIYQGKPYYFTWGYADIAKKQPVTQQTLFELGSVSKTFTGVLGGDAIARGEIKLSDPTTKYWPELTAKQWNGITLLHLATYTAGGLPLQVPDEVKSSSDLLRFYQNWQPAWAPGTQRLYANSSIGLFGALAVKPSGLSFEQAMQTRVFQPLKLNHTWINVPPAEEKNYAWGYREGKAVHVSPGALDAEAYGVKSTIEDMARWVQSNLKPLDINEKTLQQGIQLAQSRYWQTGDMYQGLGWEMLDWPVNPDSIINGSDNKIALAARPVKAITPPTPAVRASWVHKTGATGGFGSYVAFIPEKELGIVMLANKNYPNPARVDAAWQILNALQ
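AmpC (5.3 nM in the dispensed reagent) in 20 mM phosphate pH 7.0 with 0.01% (detergent screen) or 0.0001% Triton X-100 was preincubated with compounds for 15 min at room temperature. Nitrocefin was then added from an 800 uM solution, and hydrolysis was followed at 480 nm.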
AmpC detergent – blocks E. coli AmpC beta-lactamase in detergent assay; P00811; AmpC hydrolysis of nitrocefin, absorbance 480 nm, 0.01% Triton; 0.041% of 370,000 active; AID 485294; Potency, µM (doses to about 114 µM), hits mostly inhibitors; further: nearly all actives have a fitted effect of over 25% in size
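20 mM phosphate pH 7.0 + 0.01% (detergent screen) or 0.0001% Triton X-100; 5.3 nM AmpC reagent; cpd preinc 15 min RT; nitrocefin (800 uM stock) to start; A480 q20 s × 4 min; Activity was normalised to no-enzyme and no-compound control wells.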
Hits are given with their value; i = inactive; ? = inconclusive; nt = not tested or not shown; ! = repeats disagree; [ ] = dose if it differs, or a comment. Unless noted, the call rests on the fitted dose curve; in most records, active means well fitted curve in the direction sought with a large enough effect; inconclusive means small, poorly fitted or top-dose-only effect, or another doubt; inactive means no such curve, though single readings can be large; an effect the other way counts as inactive or inconclusive.

SMILES | AMA1-RON2 inh | MARV entry inh | LASV entry inh | AmpC inh no detg | AmpC detergent
CN[C@@H](C)[C@H](O)c1ccccc1 | nt | 11.2µM | nt | nt | nt
COc1ccc2c(c1)CC/C(=C\Nc1ccc3c(c1)OCO3)C2=O | i | ? | ? | 10µM | i
O=S1(=O)C=C(Sc2nnc(-c3ccccc3)o2)c2ccccc21 | i | 5.8µM | 20.6µM | i | ?
O=C1OC2(CCCCC2)OC(=O)C1=CNc1ccc2c(c1)OCO2 | i | i | i | i | i
CSc1ccc(/C=C/C(=O)Nc2ccccc2)cc1 | i | 7.1µM | ? | i | i
Cc1ccc(N=C2NC(=O)/C(=C/C=C/c3ccco3)S2)cc1 | i | i | ? | i | i
COc1ccc(C2CC3(CC(C)(C)NC(SC)=N3)Oc3cc(O)cc(C)c32)cc1 (configuration not stated) | i | 10µM | 18µM | i | i
O=C(CSc1nc2ccccc2s1)CSc1nc2ccccc2s1 | i | i | i | i | i
C=C(CCC(=O)c1ccccc1)C(=O)c1ccccc1 | i[2.32 µM] | ? | ? | i | i
CCOC(=O)c1c(/C=N/Nc2ccccc2)c2sc(C)cc2n1C | nt | nt | nt | i | i
COc1ccc(C2=NN(C(=O)CSc3cn(C)c4ccccc34)C(c3ccc(OC)cc3)C2)cc1 (configuration not stated) | i | i | nt | 1.6µM | ?
C/C(=N/NC(=O)c1cccs1)c1c(C)[nH]n(-c2nc3ccccc3s2)c1=O | i | 4.61µM | ? | i | i
CCOC(=O)c1c(-n2c(C)cc(/C=C3\C(=O)NC(=O)N(C)C3=O)c2C)sc2c1CCCC2 | i | ? | ? | i | i
O[C@H]1C[C@H](c2ccc(Cl)cc2)N(CC2CCCCC2)C[C@@H]1n1cc(-c2ccc(F)cc2)nn1 | i | nt | nt | nt | nt
CCn1c(SCC(=O)N2CCN(c3ccccc3)CC2)nc2c(c1=O)SC(C)C2 (configuration not stated) | i | nt | nt | i | i
C/C(=N\NC(=O)C(C)n1nc(C)c([N+](=O)[O-])c1C)c1ccccc1O (configuration not stated) | i | 9.2µM | 13µM | i | i
CCCOc1ccc(-c2nnc(-c3cccs3)o2)cc1 | i | i | 2µM | i | i
COC(=O)c1ccc(CN2C(=O)[C@]3(OCCC=C[C@@H]3C)c3ccccc32)cc1 | nt | i | nt | nt | nt
O=C(Cc1ccccn1)c1ccc(Cl)cc1 | i | nt | nt | i | i
NS(=O)(=O)c1ccc(Nc2nc(-c3ccc(F)cc3)cs2)cc1 | i | ? | i | i | i
O=C(Cn1c(=O)oc2ccccc21)NCc1ccccc1Cl | nt | nt | i | nt | i
O=C(Cn1ncc2c3ccccc3n(Cc3ccc(F)cc3)c2c1=O)N1CCC2(CC1)OCCO2 | i | 14µM | ? | i | i
N#CC1=C(N)OC2=C(C(=O)CC(c3ccccc3)C2)C1c1ccc2c(c1)OCO2 (configuration not stated) | i | i | 13µM | i | i
COc1ccc(CCNC(=O)c2ccc3c(c2)CCN3S(=O)(=O)c2ccc(C)cc2)cc1OC | nt | i | ? | nt | i
Cc1ccc(NC(=O)CSc2nc3ccccc3c(=O)n2CCC(=O)NC2CCCCC2)cc1C | nt | nt | i | nt | i
SMILES | AMA1-RON2 inh | MARV entry inh | LASV entry inh | AmpC inh no detg | AmpC detergent
Cc1cc(Cl)ccc1OCc1n[nH]c(=S)n1C1CCCCC1 | i | 23.1µM | ? | i | i
CCN(CC)CCCN(C(=O)c1ccco1)c1nc(-c2ccc(Cl)cc2)cs1 | i | ? | ? | i | i
Cc1ccc(-c2nn(-c3cccc([N+](=O)[O-])c3)c3c2cnc2ccc(F)cc23)cc1 | nt | nt | i | nt | i
O=C(N(CC1CCCCC1)C1=NCCCC1)C12CC3CC(CC(C3)C1)C2 | nt | i | nt | nt | nt
COc1ccccc1/C=C/C=N\N1CCN(Cc2ccccc2Cl)CC1 | 20µM | i | i | i | i
c1ccc(-c2nc3ccccc3[nH]2)cc1 | i | nt | nt | i | ?
COc1cccc(C(=O)NC(=S)Nc2ccc(N3CCCC3)cc2)c1 | 25µM | i | ? | i | i
CC(=O)Nc1ccc(CCNC(=O)c2ccc3ccccc3c2O)cc1 | i | ? | 1µM | nt | nt
COC(=O)c1cc(=O)n(CCc2ccccc2)c(=Nc2ccc(F)cc2)s1 | i | nt | nt | 0.708µM | i
CCN1CCN(c2oc(/C=C/c3ccc(OC)c(OC)c3)nc2C#N)CC1 | nt | i | i | nt | i
CCc1cc2c(nc1CC)CCN(CCC(C)=NO[C@@H](C)c1cn([C@H](CO)Cc3ccccc3)nn1)C2 | nt | i | nt | nt | nt
Cc1csc(SCc2nnc(-c3ccccc3Br)o2)n1 | i | i | i | i | i
Cc1cccc2c1-c1sc(C(=O)NCCCN3CCN(c4ccccc4F)CC3)cc1CO2 | nt | 11.2µM | nt | nt | i
Cc1ccc(Cn2c(=N)c(C(=O)NCc3ccco3)cc3c(=O)n4ccccc4nc32)cc1 | i | 13µM | ? | i | ?
CCCCCC1CC1C(=O)N/N=C/c1ccc(N(C)C)cc1 (configuration not stated) | i | i | 0.46µM | i | i
NC(=O)c1cc(N2C(=O)C=CC2=O)ccc1Cl | i | i | i | i | i
NC(=O)c1ccsc1NC(=O)c1ccc(N2CCCC2=O)cc1 | i | nt | nt | 7.94µM | i
Cc1ccc(C)c(N2CCN(C(=O)c3cc4ccccc4oc3=O)CC2)c1 | i | nt | nt | i | i
O=C(N/N=C/c1ccoc1)c1ccccc1Br | i | i | ? | i | i
O=C(Nc1ccc2nc3n(c(=O)c2c1)CCCCC3)c1c(F)ccc([N+](=O)[O-])c1F | i | 7.1µM | ? | i | i
Cc1cccc(N=C2NC(=O)/C(=C/C=C/c3ccco3)S2)c1C | i[2.32 µM] | i | ? | 31.6µM | i
C=Cc1cc(OC)c2c(c1)c(=O)oc1c2cc(OC)c2c(O)ccc(C3OC(C)C(O)C(C)(O)C3O)c21 (configuration not stated) | i | ? | 0.4µM | nt | nt
CC(C)c1ccc(OCC(=O)N(Cc2cccs2)C2CCS(=O)(=O)C2)cc1 (configuration not stated) | nt | ? | i | nt | i
CC(=O)Nc1ccc(NC(=O)c2ccccc2CCc2ccccc2)cc1 | i | ? | 10µM | i | i
Cc1cc(=O)[nH]c(NN=Cc2cc(Br)ccc2O)n1 | i | 2µM | 10µM | nt | nt
CC(=NCc1ccco1)c1c(C)[nH]n(-c2nc3ccccc3s2)c1=O | i | ? | ? | i | i
CSc1c2c(n(CC3CCCCC3)c1CC(=O)NC1CCCCC1)CCCC2 | nt | i | nt | nt | nt
CCNC(=O)CSc1nnc(-c2cccc(S(=O)(=O)N(CC)CC)c2)n1CCc1ccccc1 | i | i | i | i | i
CC(C)(C)OC(=O)N1CCC(c2c(C(=O)Nc3ccc4c(c3)OCCO4)cnn2-c2ccc(F)cc2F)CC1 | nt | nt | i | nt | i
